# Measured values as given in the supplement of paper PMC8728848.
# The sample as a whole holds a higher share of the strongest signals than the screen did.
# Columns and labels:
# Assay in all cases: glycan array binding signal (z-score within array); higher = stronger binding
# Conditions in all cases: glycan notation: IUPAC condensed, linker removed
# [1] = target: Gal(b1-4)GlcNAc(b1-3)[GlcNAc(b1-6)]Gal(b1-4)GlcNAc
# In short: (§1)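 Columns mapping to the same glycan were averaged after glycan names were converted to IUPAC-condensed notation. The data come from 3228 arrays in the Consortium for Functional Glycomics database, limited to those with an available protein sequence. Binding is reported as a within-array Z-score averaged across arrays of one protein sequence and across linkers.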
# Gal6S(b1-4)Glc6S = target: Gal6S(b1-4)Glc6S
# In short: as §1
# Glc(a1-6)Glc(a1-6)Glc = target: Glc(a1-6)Glc(a1-6)Glc
# In short: as §1
# [2] = target: GlcNAc(a1-4)Gal(b1-4)GlcNAc(b1-3)Gal(b1-4)GlcNAc
# In short: as §1
# [3] = target: GlcNAc(b1-2)Man(a1-3)[GlcNAc(b1-4)][GlcNAc(b1-2)Man(a1-6)]Man(b1-4)GlcNAc(b1-4)GlcNAc
# In short: as §1
# [4] = target: GlcNAc(b1-3)Gal(b1-4)GlcNAc(b1-3)Gal(b1-4)GlcNAc(b1-2)[GlcNAc(b1-3)Gal(b1-4)GlcNAc(b1-3)Gal(b1-4)GlcNAc(b1-6)]Man(a1-6)[GlcNAc(b1-3)Gal(b1-4)GlcNAc(b1-3)Gal(b1-4)GlcNAc(b1-2)Man(a1-3)]Man(b1-4)GlcNAc(b1-4)[Fuc(a1-6)]GlcNAc
# In short: as §1
# [5] = target: GlcNAc(b1-3)Gal(b1-4)GlcNAc(b1-3)Gal(b1-4)GlcNAc(b1-3)Gal(b1-4)GlcNAc(b1-3)Gal(b1-4)GlcNAc(b1-2)Man(a1-3)[GlcNAc(b1-3)Gal(b1-4)GlcNAc(b1-3)Gal(b1-4)GlcNAc(b1-3)Gal(b1-4)GlcNAc(b1-3)Gal(b1-4)GlcNAc(b1-2)Man(a1-6)]Man(b1-4)GlcNAc(b1-4)[Fuc(a1-6)]GlcNAc
# In short: as §1
# [6] = target: GlcNAc(b1-3)Gal(b1-4)GlcNAc(b1-3)Gal(b1-4)GlcNAc(b1-3)Gal(b1-4)GlcNAc(b1-3)Gal(b1-4)GlcNAc(b1-2)[GlcNAc(b1-3)Gal(b1-4)GlcNAc(b1-3)Gal(b1-4)GlcNAc(b1-3)Gal(b1-4)GlcNAc(b1-3)Gal(b1-4)GlcNAc(b1-6)]Man(a1-6)[GlcNAc(b1-3)Gal(b1-4)GlcNAc(b1-3)Gal(b1-4)GlcNAc(b1-3)Gal(b1-4)GlcNAc(b1-3)Gal(b1-4)GlcNAc(b1-2)Man(a1-3)]Man(b1-4)GlcNAc(b1-4)[Fuc(a1-6)]GlcNAc
# In short: as §1
# Kdn(a2-3)Gal(b1-4)GlcNAc = target: Kdn(a2-3)Gal(b1-4)GlcNAc
# In short: as §1
# Neu5Ac(a2-3)Gal = target: Neu5Ac(a2-3)Gal
# In short: as §1
# [7] = target: Neu5Ac(a2-3)Gal(b1-3)GlcNAc(b1-2)Man
# In short: as §1
# [8] = target: Neu5Ac(a2-3)Gal(b1-3)[Fuc(a1-4)]GlcNAc(b1-3)Gal(b1-4)[Fuc(a1-3)]GlcNAc
# In short: as §1
# [9] = target: Neu5Ac(a2-3)Gal(b1-3)[Neu5Ac(a2-6)]GalNAc
# In short: as §1
# [10] = target: Neu5Ac(a2-3)Gal(b1-4)GlcNAc(b1-3)Gal(b1-4)GlcNAc(b1-3)Gal(b1-4)GlcNAc(b1-2)Man(a1-3)[Neu5Ac(a2-3)Gal(b1-4)GlcNAc(b1-3)Gal(b1-4)GlcNAc(b1-3)Gal(b1-4)GlcNAc(b1-2)Man(a1-6)]GalNAc
# In short: as §1
# [11] = target: Neu5Ac(a2-3)Gal(b1-4)GlcNAc(b1-3)Gal(b1-4)[Fuc(a1-3)]GlcNAc
# In short: as §1
# [12] = target: Neu5Ac(a2-3)Gal(b1-4)GlcNAc(b1-6)[Neu5Ac(a2-3)Gal(b1-3)]GalNAc
# In short: as §1
# [13] = target: Neu5Ac(a2-3)Gal(b1-4)[Fuc(a1-3)]GlcNAc(b1-3)GalNAc
# In short: as §1
# [14] = target: Neu5Ac(a2-3)Gal(b1-4)[Fuc(a1-3)]GlcNAc(b1-6)[Gal(b1-3)]GalNAc
# In short: as §1
# [15] = target: Neu5Ac(a2-3)[GalNAc(b1-4)]Gal(b1-4)Glc
# In short: as §1
# [16] = target: Neu5Ac(a2-6)Gal(b1-4)GlcNAc(b1-2)Man(a1-3)[Neu5Ac(a2-6)Gal(b1-4)GlcNAc(b1-2)Man(a1-6)]Man(b1-4)GlcNAc(b1-4)[Fuc(a1-6)]GlcNAc
# In short: as §1
# [17] = target: Neu5Ac(a2-6)Gal(b1-4)GlcNAc(b1-3)Gal(b1-4)GlcNAc(b1-3)Gal(b1-4)GlcNAc(b1-2)Man(a1-3)[Neu5Ac(a2-6)Gal(b1-4)GlcNAc(b1-3)Gal(b1-4)GlcNAc(b1-3)Gal(b1-4)GlcNAc(b1-2)Man(a1-6)]GalNAc
# In short: as §1
# [18] = target: Neu5Ac(a2-6)Gal(b1-4)GlcNAc(b1-3)Gal(b1-4)GlcNAc(b1-3)[Neu5Ac(a2-6)Gal(b1-4)GlcNAc(b1-3)Gal(b1-4)GlcNAc(b1-6)]GalNAc
# In short: as §1
# [19] = target: Neu5Ac(a2-8)Neu5Gc(a2-3)Gal(b1-4)GlcNAc
# In short: as §1
# [20] = target: Neu5Gc(a2-3)Gal(b1-4)[Fuc(a1-3)]GlcNAc
# In short: as §1
binder,measurement,setting,value
PX9961T-pdi-555-33-555 (Parabacteroides distasonis) (protein) FDEETAFQSPTLVYVNTVASLYNNMFKIMGNDRHVYDLNTFSSDEAMLPCRIGDWEDGGLWQNIFLHRWGTMNDLTKNSWDFLYEQIGKCNQSVDKLQAFAEEQPDVEYFKVYLEEVRAVRAFFYYELLDLFARVPLVTSSTTPMSEVKQSERSVVFNFVRSELEEALPYLSDNRSNQKGEYYGRITKPVAYMILAKLALNAEVYADDNWTDGNRPAGKNIKFTVDGKEMNAWEATIAYVDKLEALGYKLQGNFSENFAVANETSVENIFTVPMDPVAYPDAKDYNLVRTRHYDHATAYGQSGWNGSCATVKAMNVFKFGTADEDPRCKLTYFTGEVTGPDGKTIYTEWDGQKVPLKYEPNAPKVYMDASDGLLVKTAGARMAKYEFDQNAQDGGNLHGNDCVIFRFADALLMKAEAKIRLGQNGDDEVNQVRNRVGAKPLQNVTLDTLLDERMLELAWEGVRRQDLIRFGKFTEATVDRYVGVKHFASSLDYQEDKTGYTTVFSIYADILSLNPNLTQNPGY,glycan array binding signal (z-score),[1],-0.222
same,glycan array binding signal (z-score),Gal6S(b1-4)Glc6S,-0.372
same,glycan array binding signal (z-score),Glc(a1-6)Glc(a1-6)Glc,0.357
same,glycan array binding signal (z-score),[2],-0.402
same,glycan array binding signal (z-score),[3],-0.416
same,glycan array binding signal (z-score),[4],-0.298
same,glycan array binding signal (z-score),[5],0.229
same,glycan array binding signal (z-score),[6],-0.523
same,glycan array binding signal (z-score),Kdn(a2-3)Gal(b1-4)GlcNAc,-0.683
same,glycan array binding signal (z-score),Neu5Ac(a2-3)Gal,-0.213
same,glycan array binding signal (z-score),[7],-0.451
same,glycan array binding signal (z-score),[8],-0.031
same,glycan array binding signal (z-score),[9],-0.194
same,glycan array binding signal (z-score),[10],1.63
same,glycan array binding signal (z-score),[11],-0.528
same,glycan array binding signal (z-score),[12],1.08
same,glycan array binding signal (z-score),[13],1.68
same,glycan array binding signal (z-score),[14],-0.177
same,glycan array binding signal (z-score),[15],1.56
same,glycan array binding signal (z-score),[16],-0.612
same,glycan array binding signal (z-score),[17],0.737
same,glycan array binding signal (z-score),[18],1.82
same,glycan array binding signal (z-score),[19],20.7
same,glycan array binding signal (z-score),[20],0.358
